# A number with no mark means an inactive call. For part of these data: Measured potencies and affinities stand elsewhere. The source made the active and inactive calls. Unless noted, how the calls were made is not given here.
# Columns and labels:
# [1] = antimalarial activity against Dd2 strain (AID 2302;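 active means growth inhibition above 50% at the single 2 µM test dose, taken to imply half-maximal potency below 2 µM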;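 further: 0% = DMSO untreated growth and 100% = chloroquine plus artemisinin killed control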); conditions: P. falciparum Dd2 in RBCs, LDH growth readout, 72 h; at 2 µM; hits give high values
# [2] = human hepatoma cell viability loss – ATP luminescence, cytotoxicity control for P. falciparum antimalarial project, primary screen (AID 2303;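 active means inhibition above 50%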;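 further: 0% = DMSO wells and 100% = digitonin-killed cells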); conditions: HepG2 viability, 24-48 h, at 10 µM, hits give high values
# [3] = molecular target: L-lactate dehydrogenase (Plasmodium falciparum (isolate CDC / Honduras)) (UniProt Q27743); assay: PfLDH activity inhibition – cell lysate, 3D7 strain, counter-screen for P. falciparum growth inhibition project (AID 2304);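 further: 0% = vehicle and 100% = reference inhibitor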; conditions: P. falciparum 3D7 crude extract, LDH APAD/NBT absorbance; at 2 µM; hits give high values
# Sequence of L-lactate dehydrogenase (Plasmodium falciparum (isolate CDC / Honduras)) (Q27743 whole entry, looked up): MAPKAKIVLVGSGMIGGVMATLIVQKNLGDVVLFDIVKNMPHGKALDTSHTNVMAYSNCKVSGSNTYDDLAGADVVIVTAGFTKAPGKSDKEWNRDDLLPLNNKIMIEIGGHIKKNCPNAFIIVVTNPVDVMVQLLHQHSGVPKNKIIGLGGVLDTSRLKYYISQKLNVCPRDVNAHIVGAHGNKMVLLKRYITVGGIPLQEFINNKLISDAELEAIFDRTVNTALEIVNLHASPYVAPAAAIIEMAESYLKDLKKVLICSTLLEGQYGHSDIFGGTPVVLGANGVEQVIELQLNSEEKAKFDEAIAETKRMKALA
# [4] = inhibition of 3D7 malaria parasite growth – strain 3D7 (AID 2306);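 further: 0% = DMSO wells and 100% = chloroquine plus artemisinin control wells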; conditions: P. falciparum 3D7 erythrocytic growth, LDH absorbance, 72 h; at 2 µM; hits give high values
# [5] = molecular target: Calcium-dependent protein kinase 1 (Plasmodium falciparum (isolate 3D7)) (UniProt P62344); assay: PfCDPK1 kinase inhibitors, biochemical, TCAMS library (AID 1159585; cut-off not given, nearly all actives have IC50 up to about 0.98 µM;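 further: inhibitors leave more ATP so luminescence rises with inhibition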); conditions: recombinant PfCDPK1, Kinase-Glo ATP depletion luminescence
# Sequence of Calcium-dependent protein kinase 1 (Plasmodium falciparum (isolate 3D7)) (P62344 whole entry, looked up): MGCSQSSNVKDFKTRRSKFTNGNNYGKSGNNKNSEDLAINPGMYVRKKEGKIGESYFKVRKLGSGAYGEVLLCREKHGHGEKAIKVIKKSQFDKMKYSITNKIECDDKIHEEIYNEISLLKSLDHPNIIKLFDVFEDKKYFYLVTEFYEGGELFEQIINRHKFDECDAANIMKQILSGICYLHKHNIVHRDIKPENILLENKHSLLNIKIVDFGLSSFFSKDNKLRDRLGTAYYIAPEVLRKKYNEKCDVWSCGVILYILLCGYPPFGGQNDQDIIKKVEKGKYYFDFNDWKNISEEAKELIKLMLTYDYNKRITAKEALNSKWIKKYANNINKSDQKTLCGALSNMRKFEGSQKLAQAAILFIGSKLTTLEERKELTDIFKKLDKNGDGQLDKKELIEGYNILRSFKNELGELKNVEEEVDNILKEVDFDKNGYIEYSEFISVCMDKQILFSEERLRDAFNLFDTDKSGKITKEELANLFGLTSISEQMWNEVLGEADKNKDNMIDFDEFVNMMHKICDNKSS
# [6] = molecular target: Plasmodium falciparum protein kinase 6 (PK6, PF3D7_1337100) (UniProt Q8IDW1); assay: PfPK6 kinase inhibitors, biochemical, TCAMS library (AID 1159586); conditions: recombinant PfPK6, Kinase-Glo ATP depletion luminescence
# Sequence of Plasmodium falciparum protein kinase 6 (PK6, PF3D7_1337100) (Q8IDW1 1-305): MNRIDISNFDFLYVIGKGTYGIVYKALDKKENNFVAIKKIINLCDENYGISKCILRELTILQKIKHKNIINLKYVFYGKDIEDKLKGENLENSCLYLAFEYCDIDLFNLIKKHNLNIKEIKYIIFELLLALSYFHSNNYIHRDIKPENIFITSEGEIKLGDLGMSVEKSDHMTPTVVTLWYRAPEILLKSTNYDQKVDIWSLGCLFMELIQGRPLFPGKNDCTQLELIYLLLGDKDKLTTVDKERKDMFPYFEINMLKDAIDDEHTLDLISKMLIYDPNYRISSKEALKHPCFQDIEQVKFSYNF
# [7] = molecular target: Protein kinase 7 (PK7), Plasmodium falciparum 3D7 (PF3D7_0213400) (UniProt Q7YTF7); assay: inhibition of Plasmodium PK7 catalytic activity – biochemical, TCAMS antimalarial set, Kinase-Glo luminescence (AID 1159587); conditions: recombinant PfPK7, Kinase-Glo ATP depletion luminescence
# Sequence of Protein kinase 7 (PK7), Plasmodium falciparum 3D7 (PF3D7_0213400) (Q7YTF7 1-343): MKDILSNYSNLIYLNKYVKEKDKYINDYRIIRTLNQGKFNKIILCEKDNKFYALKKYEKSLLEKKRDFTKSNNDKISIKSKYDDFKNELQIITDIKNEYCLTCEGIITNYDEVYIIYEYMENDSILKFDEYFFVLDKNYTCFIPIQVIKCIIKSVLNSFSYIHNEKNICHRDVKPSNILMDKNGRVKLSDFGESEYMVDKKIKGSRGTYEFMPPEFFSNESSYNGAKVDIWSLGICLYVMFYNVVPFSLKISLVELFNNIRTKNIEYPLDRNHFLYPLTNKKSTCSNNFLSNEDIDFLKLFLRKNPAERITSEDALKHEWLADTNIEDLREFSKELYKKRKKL
# [8] = molecular target: Calcium-dependent protein kinase 4 (Plasmodium falciparum (isolate 3D7)) (UniProt Q8IBS5); assay: PfCDPK4 kinase inhibitors, biochemical, TCAMS library (AID 1159588; cut-off not given, nearly all actives have IC50 up to about 0.91 µM); conditions: recombinant PfCDPK4, Kinase-Glo ATP depletion luminescence
# Sequence of Calcium-dependent protein kinase 4 (Plasmodium falciparum (isolate 3D7)) (Q8IBS5 whole entry, looked up): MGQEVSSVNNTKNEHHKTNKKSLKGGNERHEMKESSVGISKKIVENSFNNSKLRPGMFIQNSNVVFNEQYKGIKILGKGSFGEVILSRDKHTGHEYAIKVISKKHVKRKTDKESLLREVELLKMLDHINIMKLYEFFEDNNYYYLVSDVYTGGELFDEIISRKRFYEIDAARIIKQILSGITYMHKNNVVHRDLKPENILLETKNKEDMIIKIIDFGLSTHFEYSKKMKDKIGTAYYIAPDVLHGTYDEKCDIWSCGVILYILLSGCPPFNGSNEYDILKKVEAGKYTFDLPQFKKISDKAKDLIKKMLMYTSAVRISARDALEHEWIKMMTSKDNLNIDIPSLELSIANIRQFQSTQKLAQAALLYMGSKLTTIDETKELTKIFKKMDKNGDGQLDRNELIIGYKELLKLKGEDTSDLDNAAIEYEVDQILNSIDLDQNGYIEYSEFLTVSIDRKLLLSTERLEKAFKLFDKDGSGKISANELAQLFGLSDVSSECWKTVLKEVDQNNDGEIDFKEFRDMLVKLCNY
Compound,growth inhibition [1],inhibition [2],inhibition [3],growth inhibition [4],outcome [5],outcome [6],outcome [7],outcome [8]
CCn1cc(C(=O)O)c(=O)c2cc(F)c(N3CCN(S(=O)(=O)c4ccc(N)cc4)CC3)cc21,79% (active),-2%,4%,90% (active),inactive,inactive,inactive,inactive
O=c1cc(NCCCNCc2cccc(OC(F)(F)C(F)F)c2)[nH]c2ccccc12,7%,6%,-5%,81% (active),inactive,inactive,inactive,inactive
O=C(Nc1ccc(C(F)(F)F)cc1)c1cccc(S(=O)(=O)NC2CCN(CC3CCCCC3)C2)c1 (stereo unspecified),10%,32%,-2%,98% (active),inactive,inactive,inactive,inactive
COc1ccc(CCNc2nc(NCc3ccccc3)c3cc(OC)c(OC)cc3n2)cc1OC,91% (active),46%,0%,100% (active),inactive,inactive,inactive,inactive
CN(C)c1ccc(CN2CCC(CNC(=O)c3cc(-c4ccccc4Cl)cs3)C2)cc1 (stereo unspecified),5%,29%,-3%,91% (active),inactive,inactive,inactive,inactive
CC(C)c1ccc(NC(=O)c2cccc(CN3CCCN(Cc4cccc(C#N)c4)CC3)c2)cc1,15%,48%,-5%,93% (active),inactive,inactive,inactive,inactive
COC(=O)c1ccc(OCC(C)NCC(O)c2cccc(C(F)(F)F)c2)cc1 (stereo unspecified),81% (active),6%,-2%,94% (active),inactive,inactive,inactive,inactive
Nc1cc(-c2ccc3ccccc3c2)nc2ccccc12,52% (active),19%,-2%,99% (active),inactive,inactive,inactive,inactive
O=C(NCc1cccc(F)c1)Nc1ccc(-c2cccc(-c3nc4ccccc4[nH]3)c2)cc1,2%,14%,0%,86% (active),inactive,inactive,inactive,inactive
O=C(/C=C/c1cccs1)NCC(NCCCNc1cc(=O)c2ccccc2[nH]1)c1cc(Br)cc(Br)c1 (stereo unspecified),58% (active),0%,0%,100% (active),inactive,inactive,inactive,inactive
O=C(Nc1ccc(-c2nc3ccccc3[nH]2)cc1)c1ccc(Cl)c([N+](=O)[O-])c1,4%,6%,1%,99% (active),inactive,inactive,inactive,inactive
CC(C)CN(C)Cc1ccc(-c2ccc(-c3nc4ccccc4[nH]3)s2)cc1,76% (active),8%,2%,97% (active),inactive,inactive,inactive,inactive
Cc1cc(N2CCOCC2)nc(Nc2ccc(NC(=O)c3cccc4ccccc34)cc2)n1,11%,44%,-1%,95% (active),inactive,inactive,inactive,inactive
Cc1cccc2c(CON3C(N)=NC(N)=NC3(C)C)cccc12,94% (active),64% (active),-1%,94% (active),inactive,inactive,inactive,inactive
Nc1c2c(nc3ccc(NC(=O)c4ccc([N+](=O)[O-])cc4)cc13)CCCC2,72% (active),19%,0%,102% (active),inactive,inactive,inactive,inactive
OCCc1ccc(Nc2nccc(-c3nnc4ccccn34)n2)cc1,46%,63% (active),6%,93% (active),inactive,inactive,inactive,inactive
COc1cc(Nc2ccnc3cc(-c4ccccn4)ccc23)cc(OC)c1OC,0%,-9%,-1%,91% (active),inactive,inactive,inactive,inactive
COc1ccc(C(=O)Nc2ccc3nc(N4CCCCC4)cc(C)c3c2)cc1OC,7%,15%,3%,92% (active),inactive,inactive,inactive,inactive
CN(Cc1ccccc1)C1CCCN(c2cc(NC(=O)c3ccc(F)cc3)ccn2)C1 (stereo unspecified),95% (active),7%,0%,93% (active),inactive,inactive,inactive,inactive
CS(=O)(=O)CCNCc1cccc(-c2cc3nccc(Nc4ccc(Oc5ccccc5)cc4)c3cc2Cl)c1,82% (active),2%,-3%,100% (active),inactive,inactive,inactive,inactive
CCC(=O)Nc1ccc(Nc2nc(C)cc(N3CCCC3)n2)cc1,2%,34%,-2%,91% (active),inactive,inactive,inactive,inactive

Compound,growth inhibition [1],inhibition [2],inhibition [3],growth inhibition [4],outcome [5],outcome [6],outcome [7],outcome [8]
COc1cc(Cc2cnc(N)nc2N)ccc1Oc1ccc(N)cc1,-1%,0%,6%,93% (active),inactive,inactive,inactive,inactive
CCOc1ccc(-c2nonc2NC(=O)c2ccccc2)cc1OCC,100% (active),6%,4%,99% (active),inactive,inactive,inactive,inactive
O=C(NCc1ccccn1)C(c1cc2ccccc2o1)N1CCN(C(c2ccccc2)c2ccccc2)CC1 (stereo unspecified),68% (active),17%,0%,95% (active),inactive,inactive,inactive,inactive
c1cc(-c2ccc(CNCc3ccc(-c4csnn4)cc3)cc2)cc(-c2nc3ccccc3[nH]2)c1,96% (active),60% (active),-7%,100% (active),inactive,inactive,inactive,inactive
O=C(CCNc1ccnc(NCCc2ccccc2)n1)Nc1ccccc1,19%,7%,2%,89% (active),inactive,inactive,inactive,inactive
O=C(Nc1cccnc1)c1cc(-c2cccnc2)nc2ccc(Cl)cc12,50% (active),45%,-6%,97% (active),inactive,inactive,inactive,inactive
c1ccc2cc3c(NCCN4CCOCC4)ccnc3cc2c1,98% (active),-1%,-1%,99% (active),inactive,inactive,inactive,inactive
O=C(CSc1n[nH]c(=O)n1Cc1ccccc1)Nc1ccccc1-c1ccccc1,36%,-8%,3%,89% (active),inactive,inactive,inactive,inactive
CCN(CC)C(=O)c1cccc(/C=C/c2ccc(-c3c(C)[nH]c(C)c(Cl)c3=O)cc2)c1,96% (active),9%,6%,96% (active),inactive,inactive,inactive,inactive
CC1(C)N=C(N)N=C(N)N1c1cc(Cl)c(Cl)cc1Cl,-3%,11%,1%,95% (active),inactive,inactive,inactive,inactive
NC(=O)c1cnc2cc(-c3ccoc3)ccc2c1Nc1ccc(NC(=O)Nc2ccccc2Cl)cc1,76% (active),39%,-5%,100% (active),inactive,inactive,inactive,inactive
O=C1CSc2ccc(CNC3CCN(CCc4c(Cl)cnc5ccc(F)cc45)CC3)nc2N1,52% (active),21%,-2%,98% (active),inactive,inactive,inactive,inactive
CN(C)CCCOc1cccc(NC(=O)Nc2ccc(-c3ccccc3)cc2)c1,14%,9%,-8%,91% (active),inactive,inactive,inactive,inactive
CCN(CC)CCCNC(=O)/C(=C/C=C/c1cc2cc(Cl)c(Cl)cc2[nH]1)OC,21%,38%,-2%,84% (active),inactive,inactive,inactive,inactive
O=C(NC1CC1)c1ccc(N2CCCC(COc3ccccc3F)C2)nc1 (stereo unspecified),92% (active),8%,-2%,87% (active),inactive,inactive,inactive,inactive
CN1CCN(c2nsc3ccc(-c4ccc(OCCN5CCCC5)cc4)cc23)CC1,99% (active),57% (active),6%,102% (active),inactive,inactive,inactive,inactive
Cc1cc(-c2ccc(NC(=O)N3CCc4cc(Br)c(N5CCN(C)CC5)cc43)cc2)ccc1C#N,56% (active),100% (active),0%,99% (active),inactive,inactive,inactive,inactive
CN1CCN(c2ccc(-c3cccc(NC(=O)c4cccc([N+](=O)[O-])c4)c3)nn2)CC1,35%,21%,-1%,99% (active),inactive,inactive,inactive,inactive
CC(=O)N(Cc1nc(-c2cc(C(F)(F)F)cc(C(F)(F)F)c2)cs1)c1c(C)cccc1C,99% (active),-2%,1%,100% (active),inactive,inactive,inactive,inactive
O=C(NCc1cccc(F)c1)Nc1cccc(-c2cccc(-c3nc4ccccc4[nH]3)c2)c1,27%,28%,-1%,96% (active),inactive,inactive,inactive,inactive
COCCOc1ccc(C(F)(F)F)cc1NC(=O)Cc1c(F)cccc1Cl,74% (active),18%,2%,88% (active),inactive,inactive,inactive,inactive
